# According to the supplement of paper PMC6555819:
# Experiments:
# Experiment in all cases: PBM binding z-score (relative to random genomic background probes); higher = stronger binding; sequences stand for … in GC…GCGATTGACAGCGTAGAATGAAGG
# [1] = test system: RARb homodimer (NR concentration 270 nM)
# Method in brief: (§1)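 Binding buffer was PBS pH 7.4 with 2% milk, 0.02% Triton X-100, 1 mM DTT, 0.2 mg/mL BSA and 0.4 mg/ml salmon testes DNA. In it, ligand-free nuclear receptor dimers were incubated 1 h on custom Agilent 4×180K protein-binding microarrays carrying double-stranded probes. Antibodies against each partner (one per run) detected binding, and z-scores were calculated against random background probes after regression normalization of scanned fluorescence.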
# [2] = test system: RARg:RXRa (NR concentration 270 nM, RXRa partner concentration 90 nM)
# Method in brief: as §1
# [3] = test system: RARg homodimer (NR concentration 270 nM)
# Method in brief: as §1
# [4] = test system: RXRa DBDmut IVT, anti-RXR (DBD mutation: RXRa K156A/R161A, NR concentration 90 nM)
# Method in brief: as §1
# [5] = test system: RXRa homodimer (NR concentration 180 nM)
# Method in brief: as §1
# [6] = test system: THRa:RXRa (NR concentration 90 nM, RXRa partner concentration 90 nM)
# Method in brief: as §1
# [7] = test system: THRa homodimer (NR concentration 90 nM)
# Method in brief: as §1
# [8] = test system: VDR homodimer (NR concentration 270 nM)
# Method in brief: as §1
Sequence,PBM binding z-score [1],PBM binding z-score [2],PBM binding z-score [3],PBM binding z-score [4],PBM binding z-score [5],PBM binding z-score [6],PBM binding z-score [7],PBM binding z-score [8]
GATACAGGGTCAAGGCCAGAGTACGCGTATTGAT,3.46,5.41,4.92,2.66,5.69,3.52,1.35,2.91
TCGGGTAGGTTACGGGGGCATTCAGGGATGAAGA,3.18,4.23,4.1,3.04,3.43,4.32,3.14,4.85
CCCACTGGGGCAAAGGTTACCATACTCAGTACGA,2.15,3.57,1.81,-0.648,3.57,1.8,-0.0576,0.129
CGTCTAAGGTCAGCAGGTCAGTGAAAGCGACGTG,5.24,6.82,7.53,3.01,6.01,4.47,3.96,1.86
AATTCAGGGTCACTAGGCCAGAGTAGGTACGAAT,3.83,6.06,5.56,3.39,6.68,4,1.78,2.97
CGAACTAGGTCAAAGGACAGAGAAAGGCGACGTA,2.7,4.29,4.46,1.73,3.38,2.44,0.0564,0.391
CGAACTACGTCACCAGGACAGTGAAGAGGTTGGA,0.196,0.119,0.277,-0.206,0.256,1.27,0.657,0.0213
CGAACTAGGTCAAAGGACAATGAAAGGCGACGTA,3.04,4.01,4.77,1.13,3.35,2.67,0.783,0.585
CCTGCTCGGTCAATGGTCAGCTAAAGCAGCTCGC,1.62,1.65,2.47,0.331,0.053,-0.136,-0.403,-0.799
GGAACGAGGGCAAAGGTGATAGCATCTGTCGACG,1.66,3.02,1.95,2.07,3.31,1.85,-0.159,1.02
CGAACTAGGTCACCAGGACAGTGGAGAGGTTGGA,3.32,4.53,5.51,1.04,3.27,3.34,1.78,0.74
CCGACGGGGGCAAGGTTACCATAACGCACAGCCA,2.54,3.79,3.51,2.32,3.35,3.09,1.26,1.78
ATATGTAGGTTAGGGTCATGCAGAAAGTAGGGAA,3.55,4.44,3.61,2.02,5.67,4.25,3.53,2.78
CCTACTGGGCCAATGTCATTGATCAGTCAAAGCA,0.109,0.114,0.0827,-0.907,-0.139,-0.112,-0.837,-0.862
CGAACTACGTCAAAGGACAGTGAAAGGCGACGTA,0.995,0.411,0.951,-0.164,0.202,0.0886,-0.314,-0.351
TCGAGTAGGTTACGGGGGTATTCAGGGATGAAGA,1.58,2.08,1.62,1.44,2.06,2.99,1.08,1.21
CAAACTAGGTCAAAGGTCAAGGTCGAGCCAACCA,5.8,8.92,7.7,3.18,9.96,4.92,2.98,3.42
CTATGTAGGTTAAAGGGGTCATTCAGTTTGAAAG,4.23,5.28,4.06,2.87,6.56,3.91,1.29,6.99
ATATGTAGGTCAGGGTCATTCAGAAAGTAGGGAA,4.5,5.21,5.33,2.58,5.76,4,2.37,4.27

Sequence,PBM binding z-score [1],PBM binding z-score [2],PBM binding z-score [3],PBM binding z-score [4],PBM binding z-score [5],PBM binding z-score [6],PBM binding z-score [7],PBM binding z-score [8]
CAAACTAGGTCAAGGTCAAATTCGGTTTGTGCCA,5.19,6.03,6.67,3.1,6.24,4.38,3.92,4.1
CCAGACAGGTGAAAGGTAACTCCGTCTGGTACGC,0.693,1.23,0.537,-0.24,2.07,0.859,-0.16,-0.193
TCGAGTAGGTTACGGGGGCATTCAGGGATGAAGA,2.45,3.55,2.61,1.79,2.77,3.81,1.25,2.57
ATATGTAGGTTCCATCCGGGTCATTCAGGCTATG,2.11,1.65,1.19,0.91,2.18,3.44,2.32,2.91
TCGAGAAGGTTACGGGGGCATTCAGGGATGAAGA,3.05,4.33,3.04,2.36,4.23,4.21,1.42,3.33
CCGACTGGGCCATTCAGAGGTCATTGATCATATG,3.91,4.49,3.13,1.43,3.85,3.01,1.22,3.2
CGAACTAGGTCACCAGGACTGTGAAGAGGTTGGA,3.39,4.54,5.16,1.46,3.6,3.24,1.3,0.447
CCGAGTAGGTTACGAGGGGGCATTCCGTGCGAAT,1.89,3.09,2.37,1.01,2.12,3.56,0.446,2.75
ATCTGTAGGTTAGGGTCATTCAGAAAGTAGGGAA,3.65,4.2,3.96,2.35,5.32,4.19,3.53,4.36
ACTAGTTGTTCAGCTGAGGTCACACACAATTCGG,4.34,3.72,3.35,1.54,4.16,4.65,5.2,2.84
ATCGAAAGGTCGAAGGTGAGTACACCCACCCGAA,2.79,4.39,4.08,1.13,4.96,2.54,-0.0194,2.07
TTACCAAGGTGAAAGGTCGTTGAGGCACGCCTTG,2.61,4.52,2.03,0.589,6.39,3.49,0.818,1.32
CCGAGTAGGTTACGAGGGGGGATTCAGTGCGAAT,1.82,2.43,1.99,1.88,1.24,3.19,1.76,1.94
CGAACTAGGTCACCAGGATAGTGAAGAGGTTGGA,3.4,4.23,5.43,1.26,3.14,3.3,1.45,0.463
ACCAGCAGGCCAAGGGTCACTCAAGATTAGTCCG,3.61,4.08,3.49,0.237,4.04,2.63,0.148,1.1
GCTGCTAGGTAAGGTTGGTCAGCTAACGGGTACG,0.738,-0.277,-0.313,-0.185,-0.296,0.277,-0.184,-0.0228
CCCCGGAGGACAGAAGGTCAGAGCTGTCCGCTTT,3.7,3.27,3.26,-0.968,1.78,2.21,0.211,0.277
CGTCCAAGGTAAATGCTAGGTCAGTGAAAGCATT,2.15,1.85,1.23,0.0865,0.316,2.53,1.11,-0.194
CGAACTAGGTCACCAGCACAGTGAAGAGGTTGGA,3.37,4.43,5.44,1.35,3.29,3.1,1.29,0.496

Sequence,PBM binding z-score [1],PBM binding z-score [2],PBM binding z-score [3],PBM binding z-score [4],PBM binding z-score [5],PBM binding z-score [6],PBM binding z-score [7],PBM binding z-score [8]
CAAACTAGGTCACAGAGGTCGAAGTCCGTGCGTA,4.46,5.11,5.68,2.1,4.51,4.03,2,3.88
CGAACTAGGTCAAAGGACAGTGTAAGGCGACGTA,3.11,4.01,4.55,1.32,3.01,2.9,0.826,0.391
CCTAGATGGTCAGGAGGTCACACACCGGATATGA,4.09,5.06,4.28,0.392,4.73,3.5,2.26,2.68
ATCTCTAGGTGAAAGTTCAGTGAATCCCGAGGAT,2.67,2.88,2.27,0.779,2.74,2.19,0.227,1.33
CATAGTTGGTCAAGGTCACACACGCTATAGGTAC,4.31,4.62,4.62,2.04,4.73,4.18,4.02,3.8
TCGAGTAGGTTACGGGGGCATTCACGGATGAAGA,2.05,3.38,2.31,1.78,3.16,2.86,1.23,2.93
CAAACTAGGTCACCGGAAGGTCATAGTCCGCATG,5.85,7.82,6.45,1.8,5.92,4.58,3.33,2.78
CCGAGTAGGTTACGAGGGGGTATTCAGTGCGAAT,1.15,1.98,1.63,0.847,1.17,2.6,0.46,1.11
CCGAGTAGGTTACGAGGGGGCATTCTGTGCGAAT,2.05,3.13,2.43,1.11,1.68,3.55,0.547,2.56
CGTCCAAGGTCAAAGGTCAGCGAAGAGATGACGG,5.39,8.99,8.41,3.72,10.4,5.06,2.63,3.77
CCTCGGAGGACAGAAGGTCAGATCTGTCCGCTTT,3.49,3.26,3.53,0.421,2.01,2.25,0.0201,0.21
CCGAGTAGGTTACGAGGGGGCATGCAGTGCGAAT,2.07,3.17,2.67,1.12,2.12,3.73,0.433,2.6
GCTGCTAGGTCAACTGATGGTCAGCTAGAGCTCG,3.68,5.23,5.53,1.73,2.87,3.1,1.07,0.0219
CGAACTAGGTCAAAGGACACTGAAAGGCGACGTA,3.06,4.19,4.7,1.6,3.12,2.69,0.861,0.852
CCTACTGGGCGATTCAGAGGTCATTGATCATATG,3.62,3.12,2.1,0.873,3.28,2.83,0.887,2.83
GATACAGGGTCAGCTTGAGGCCAGAGTATGGAAA,2.94,5.72,4.77,1.81,4.55,3.73,0.959,0.666
TCGAGTAGGTTACGGGGGCAATCAGGGATGAAGA,2.12,3.25,2.36,1.52,2.73,3.4,0.675,2.03
CTATGTAGGTTAAGGGGGTCATTCACTTTGAAAG,3.95,5.11,4.05,2.33,5.85,3.53,1.72,5.5
